# In PMC5540273 (PLoS ONE, 2017):
# Tests used:
# Conditions in all cases: concentration: 1 μM, replicates: in singlicate; n = 1
# DMPK = test system: DMPK
# DRAK1 = test system: T1, DRAK1
# T1 construct: gene STK17A
# DRAK2 = test system: T2, DRAK2
# T2 construct: gene STK17B
# DYRK1A = test system: DYRK1A
# DYRK1B = test system: DYRK1B
# DYRK2 = test system: DYRK2
# EGFR = test system: EGFR
# EIF2AK1 = test system: EIF2AK1
# EPHA1 = test system: EPHA1
# EPHA2 = test system: EPHA2
# EPHA3 = test system: EPHA3
# EPHA4 = test system: EPHA4
# EPHA5 = test system: EPHA5
# EPHA6 = test system: EPHA6
# EPHA7 = test system: EPHA7
# EPHA8 = test system: EPHA8
# EPHB1 = test system: EPHB1
# EPHB2 = test system: EPHB2
# EPHB3 = test system: EPHB3
# EPHB4 = test system: EPHB4
# 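Further: KINOMEscan kinase panel screen.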
Structure (SMILES),%Inh (DMPK) [%],%Inh (DRAK1) [%],%Inh (DRAK2) [%],%Inh (DYRK1A) [%],%Inh (DYRK1B) [%],%Inh (DYRK2) [%],%Inh (EGFR) [%],%Inh (EIF2AK1) [%],%Inh (EPHA1) [%],%Inh (EPHA2) [%],%Inh (EPHA3) [%],%Inh (EPHA4) [%],%Inh (EPHA5) [%],%Inh (EPHA6) [%],%Inh (EPHA7) [%],%Inh (EPHA8) [%],%Inh (EPHB1) [%],%Inh (EPHB2) [%],%Inh (EPHB3) [%],%Inh (EPHB4) [%]
CCCCCc1nc2c(N)ncnc2n1CCCCC [SKF-97255],0,0,11,0,0,27,0,0,0,0,0,10,0,5,0,0,5,0,5,0
Cn1ccc2ncnc(Oc3ccc(NC(=O)Nc4ccncc4)c(Cl)c3)c21,0,0,0,0,21,0,0,0,0,0,0,14,0,16,0,0,0,2,6,1
O=C(Nc1n[nH]c2cc(-c3cccc(F)c3)ccc12)C1CC1 [SB-735464],0,7,0,10,0,16,0,0,25,0,17,24,0,14,14,13,0,0,20,21
O=C1Cc2cc(Nc3nc(NCc4cccc(S(=O)(=O)C(F)(F)F)c4)ncc3C(F)(F)F)ccc2N1,5,6,0,13,26,0,0,0,19,3,0,0,10,0,0,0,0,0,1,8
N#Cc1c(N2CCOCC2)sc(-c2ccn[nH]2)c1-c1ccc(Cl)cc1,4,0,0,0,47,0,0,0,1,0,11,0,16,27,5,7,14,0,15,12
Fc1ccc(-c2ncn(CCCN3CCOCC3)c2-c2cccnc2)cc1 [SB-211743],24,0,0,3,0,24,0,0,0,0,1,0,11,0,0,3,20,0,0,0
Nc1nccc(-c2c(-c3ccc(F)cc3)ncn2C2CCN(CC(F)(F)F)CC2)n1 [SB-236560],11,0,1,5,28,0,29,20,0,0,0,0,0,0,0,0,0,14,0,0
CNc1ncnc2[nH]ncc12 [SKF-18355],0,10,0,0,0,37,0,0,0,0,11,0,0,0,0,29,0,0,0,0
